Measured values reported in PubChem BioAssay (Tox21).
Records with an inconclusive call do not appear. Active and inactive are the calls of the source. Unless noted, calls come from the whole dose curve; as a rule, active = well fitted curve in the direction sought with a large enough effect in the repeat runs; inconclusive = weak or mixed curves; inactive = no such curve, though single readings can be large; an effect the other way counts as inactive or inconclusive.

Columns and labels:
[1] = qHTS assay to identify aromatase inhibitors - cell viability counter screen (AID 743084); details: MCF-7 aro ERE viability, CellTiter-Fluor, 24 h; series mostly up to 70.3 µM;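 note: cells stimulated with testosterone during compound exposure; nearly all actives have a fitted effect of over 55% in size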; note: potency is the fitted concentration of half-maximal effect
[2] = qHTS assay to identify small molecule that activate the aryl hydrocarbon receptor (AhR) signaling pathway - cell viability counter screen (AID 743086); details: HepG2-AhR-luc viability, CellTiter-Fluor, 24 h; series mostly up to 70.3 µM; note: nearly all actives have a fitted effect of over 45% in size; note: potency is the fitted concentration of half-maximal effect
Outline: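 HepG2-AhR-luc (HG2L7.5c1) cells, 4000/well, treated 24 h at 37 C with compound; viability measured as CellTiter-Fluor fluorescence after 30 min in the same wells as the luciferase read.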

[3] = qHTS assay to identify small molecule antagonists of the peroxisome proliferator-activated receptor gamma (PPARg) signaling pathway - cell viability counter screen (AID 743194); details: PPARg-bla HEK293H viability, CellTiter-Glo luminescence, 17 h, co-treated with 50 nM rosiglitazone; series mostly up to 62.6 µM; note: nearly all actives have a fitted effect of over 55% in size; note: potency is the fitted concentration of half-maximal effect
Outline: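 Cytotoxicity counter screen in PPARg-bla HEK293H cells, same wells as reporter assay. Compounds plus 50 nM rosiglitazone (final) for 17 h at 37 C, then viability read by CellTiter-Glo luminescence.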

[4] = qHTS assay for small molecule agonists of the antioxidant response element (ARE) signaling pathway (AID 743202; active = well fitted activation curve with a large enough effect in the signal ratio in the repeat runs, not every such curve was filed as active; the % refers to the signal ratio; note: potency is the fitted concentration of half-maximal effect); details: HepG2 ARE-bla reporter, beta-lactamase FRET, 16 h; series mostly up to 73.3 µM
Outline: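 HepG2 ARE-bla reporter line, 2,000 cells/well; 5 h preincubation 37 C/5% CO2; compound (DMSO) 16 h 37 C; B/G FRET substrate 2 h RT; fluorescence intensity.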

[5] = qHTS assay for small molecule agonists of the antioxidant response element (ARE) signaling pathway - cell viability counter screen (AID 743203; calls by dose curve; note: nearly all actives have a fitted effect of over 55% in size; note: potency is the fitted concentration of half-maximal effect); details: ARE-bla HepG2 viability, CellTiter-Glo luminescence, 16 h; series mostly up to 73.3 µM
Outline: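 Parallel cytotoxicity read-out for the ARE-bla screen: HepG2 reporter cells, 16 hrs with compounds, then CellTiter-Glo luminescence.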

[6] = qHTS assay for small molecule activators of the heat shock response signaling pathway - cell viability counter screen (AID 743209); details: HSE-bla HeLa viability, CellTiter-Glo luminescence, 5 h; series mostly up to 62.6 µM; note: nearly all actives have a fitted effect of over 50% in size; note: potency is the fitted concentration of half-maximal effect
Outline: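 To flag cytotoxic compounds, HSE-bla HeLa cells plated at 1500 cells/well were dosed for 5 h at 37 C, followed by the reporter FRET read and then CellTiter-Glo, with luminescence recorded 30 min after reagent addition.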

[7] = qHTS assay to identify small molecule agonists of the peroxisome proliferator-activated receptor delta (PPARd) signaling pathway - cell viability counter screen (AID 743211); details: PPARd-bla HEK293H viability, CellTiter-Glo luminescence, 17 h; series mostly up to 62.6 µM; note: nearly all actives have a fitted effect of over 55% in size; note: potency is the fitted concentration of half-maximal effect
Outline: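 In the same wells used for beta-lactamase reporter measurement, cytotoxicity is scored by CellTiter-Glo. HEK293H PPARd-bla cells receive compound for 17 h at 37C following a 5 h settling period.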

[8] = molecular target: Peroxisome proliferator-activated receptor delta (Homo sapiens) (UniProt Q03181); assay: qHTS assay to identify small molecule antagonists of the peroxisome proliferator-activated receptor delta (PPARd) signaling pathway (AID 743215; active = well fitted inhibition curve with a large enough effect in the signal ratio in the repeat runs, not every such curve was filed as active; the % refers to the signal ratio;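 note: cells stimulated with agonist L165041 at 300 nM final during compound exposure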); details: HEK293H PPARd-UAS-bla, beta-lactamase FRET ratio, antagonist, 17 h; series mostly up to 62 µM
Outline: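 Screen format: qHTS, antagonist mode. HEK293H PPARd-bla cells received compound and 300 nM L165041 (final), 17 h, 37 C. Beta-lactamase detected via FRET substrate fluorescence, 2 h, room temperature.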

[9] = molecular target: Bile acid receptor (Homo sapiens) (UniProt Q96RI1); assay: qHTS assay to identify small molecule antagonists of the farnesoid-X-receptor (FXR) signaling pathway (AID 743217; active = well fitted inhibition curve with a large enough effect in the signal ratio in the repeat runs, not every such curve was filed as active; the % refers to the signal ratio); details: HEK293T FXR-UAS-bla, beta-lactamase ratio, CDCA-stimulated, 16 h; series mostly up to 62.6 µM
Outline: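 Quantitative HTS, beta-lactamase reporter format: FXR-UAS-bla HEK 293T cells co-treated 16 h at 37 °C with compounds and 50 uM final chenodeoxycholic acid, then read by B/G FRET fluorescence.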

[10] = qHTS assay to identify small molecule antagonists of the farnesoid-X-receptor (FXR) signaling pathway - cell viability counter screen (AID 743221; active = well fitted cell-killing curve with a large enough effect in the repeat runs, not every such curve was filed as active; note: nearly all actives have a fitted effect of over 50% in size; note: potency is the fitted concentration of half-maximal effect); details: FXR-bla HEK293T viability, CellTiter-Glo luminescence, 16 h; series mostly up to 62.6 µM
Outline: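 Here viability was scored by luminescence after CellTiter-Glo addition to wells already read for beta-lactamase. Prior treatment: compound plus CDCA (50 uM final), 16 h, 37 C, HEK 293T FXR-bla cells.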

[11] = qHTS assay for small molecule activators of the heat shock response signaling pathway (AID 743210; active = well fitted activation curve with a large enough effect in the signal ratio in the repeat runs, with a control signal flat, not every such curve was filed as active; the % refers to the signal ratio;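 note: HeLa cells with beta-lactamase reporter driven by heat shock elements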); details: HeLa HSE-bla reporter, beta-lactamase ratio, 5 h; series mostly up to 62.6 µM
Outline: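 Beta-lactamase reporter read-out: FRET substrate fluorescence after 2.5 h at RT, following 5 h compound treatment at 37 C of HeLa cells carrying HSE-driven bla reporter; quantitative HTS format.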

[12] = molecular target: Peroxisome proliferator-activated receptor delta (Homo sapiens) (UniProt Q03181); assay: qHTS assay to identify small molecule agonists of the peroxisome proliferator-activated receptor delta (PPARd) signaling pathway (AID 743212; calls by dose curve); details: HEK293H PPARd-UAS-bla, beta-lactamase FRET ratio, 17 h; series mostly up to 62.6 µM
Outline: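 Read-out: beta-lactamase FRET fluorescence after 2 h room-temperature incubation with LiveBLAzer B/G substrate. Cells were HEK293H carrying a UAS-bla reporter for PPARd, treated at 37 C with DMSO-dissolved compounds.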

[13] = qHTS assay to identify small molecule antagonists of the peroxisome proliferator-activated receptor delta (PPARd) signaling pathway - cell viability counter screen (AID 743213); details: PPARd-bla HEK293H viability, CellTiter-Glo luminescence, 17 h; series mostly up to 62 µM; note: nearly all actives have a fitted effect of over 50% in size; note: potency is the fitted concentration of half-maximal effect
Outline: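 PPARd-bla HEK293H cells (3000/well) got compound plus 300 nM L165041 agonist for 17 h at 37 C. Viability in the same wells came from CellTiter-Glo luminescence after 30 min at room temperature.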

[14] = qHTS assay to identify small molecule agonists of the farnesoid-X-receptor (FXR) signaling pathway - cell viability counter screen (AID 743218); details: FXR-bla HEK293T viability, CellTiter-Glo luminescence, 16 h; series mostly up to 62.6 µM; note: nearly all actives have a fitted effect of over 45% in size; note: potency is the fitted concentration of half-maximal effect
Outline: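 Same-well cytotoxicity check on FXR-UAS-bla HEK 293T cells: 5 h attachment, 16 h compound at 37 C, CellTiter-Glo luminescence read at room temperature after 30 min.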

[15] = molecular target: Vitamin D3 receptor (Homo sapiens) (UniProt P11473); assay: qHTS assay to identify small molecule agonists of the vitamin D receptor (VDR) signaling pathway (AID 743222; calls by dose curve); details: HEK293T VDR-UAS-bla, beta-lactamase FRET ratio, 16 h; series mostly up to 63.5 µM
Outline: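 Using LiveBLAzer B/G FRET detection, agonism was scored in VDR-bla cells exposed overnight (16 h, 37C) to DMSO-dissolved compounds; substrate incubation was 2 h at room temperature.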

[16] = molecular target: Peroxisome proliferator-activated receptor gamma (Homo sapiens) (UniProt P37231); assay: qHTS assay to identify small molecule agonists of the peroxisome proliferator-activated receptor gamma (PPARg) signaling pathway (AID 743094; active = well fitted activation curve with a large enough effect in the signal ratio in the repeat runs, not every such curve was filed as active; the % refers to the signal ratio); details: HEK293H PPARg-UAS-bla, beta-lactamase FRET ratio, 17 h; series mostly up to 57 µM
Outline: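 Fluorescence-based beta-lactamase readout in HEK293H PPARg UAS-bla cells after 17 h compound exposure (37C) and 1 h B/G FRET substrate incubation at room temperature.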

[17] = molecular target: Bile acid receptor (Homo sapiens) (UniProt Q96RI1); assay: qHTS assay to identify small molecule agonists of the farnesoid-X-receptor (FXR) signaling pathway (AID 743220; active = well fitted activation curve with a large enough effect in the signal ratio in the repeat runs, not every such curve was filed as active; the % refers to the signal ratio); details: HEK293T FXR-UAS-bla, beta-lactamase FRET ratio, 16 h; series mostly up to 62.6 µM
Outline: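 FXR-UAS-bla HEK 293T cells carrying a UAS-driven beta-lactamase reporter were plated for 5 h at 37C/5% CO2, then exposed to DMSO-dissolved Tox21 10K compounds for 16 h at 37C. A LiveBLAzer B/G FRET substrate was loaded for 2 h at room temperature before fluorescence reading.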

[18] = molecular target: Peroxisome proliferator-activated receptor gamma (Homo sapiens) (UniProt P37231); assay: qHTS assay to identify small molecule antagonists of the peroxisome proliferator-activated receptor gamma (PPARg) signaling pathway (AID 743191; calls by dose curve; note: nearly all actives have a fitted effect of over 30% in size); details: HEK293H PPARg-UAS-bla, beta-lactamase ratio, antagonist, 17 h; series mostly up to 62.6 µM
Outline: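 GeneBLAzer PPARg UAS-bla HEK293H cells, 5 h post-plating, exposed to compounds 17 h at 37C. LiveBLAzer B/G FRET substrate added for 1 h at room temperature; beta-lactamase reporter read by fluorescence intensity.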

[19] = molecular target: Vitamin D3 receptor (Homo sapiens) (UniProt P11473); assay: qHTS assay to identify small molecule antagonists of the vitamin D receptor (VDR) signaling pathway (AID 743223; active = well fitted inhibition curve with a large enough effect in the signal ratio in the repeat runs, not every such curve was filed as active; the % refers to the signal ratio); details: VDR-UAS-bla HEK293T, beta-lactamase FRET ratio, 16 h; series mostly up to 61 µM
Outline: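 Inhibition of agonist-driven VDR signalling is scored in VDR-bla cells: 3 nM final 1alpha,25-dihydroxyvitamin D3 plus compound, 16 h at 37C, then beta-lactamase detection by FRET substrate fluorescence after 2 h.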

Measured: Potency

Sequence of Bile acid receptor (Homo sapiens) (Q96RI1 whole entry, looked up): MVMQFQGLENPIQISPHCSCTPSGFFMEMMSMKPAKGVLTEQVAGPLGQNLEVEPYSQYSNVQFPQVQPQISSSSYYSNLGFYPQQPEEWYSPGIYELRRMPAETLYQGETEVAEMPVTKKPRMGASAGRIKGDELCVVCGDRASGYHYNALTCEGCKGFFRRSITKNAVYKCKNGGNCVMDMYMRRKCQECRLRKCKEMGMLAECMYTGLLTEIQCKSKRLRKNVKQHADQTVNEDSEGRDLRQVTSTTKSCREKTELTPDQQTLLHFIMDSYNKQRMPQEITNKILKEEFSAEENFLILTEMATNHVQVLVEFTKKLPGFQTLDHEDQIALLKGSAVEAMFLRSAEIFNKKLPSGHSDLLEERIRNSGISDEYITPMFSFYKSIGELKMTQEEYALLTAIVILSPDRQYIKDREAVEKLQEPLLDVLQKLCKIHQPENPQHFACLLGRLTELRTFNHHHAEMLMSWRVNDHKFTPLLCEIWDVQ
Sequence of Peroxisome proliferator-activated receptor gamma (Homo sapiens) (P37231 whole entry, looked up): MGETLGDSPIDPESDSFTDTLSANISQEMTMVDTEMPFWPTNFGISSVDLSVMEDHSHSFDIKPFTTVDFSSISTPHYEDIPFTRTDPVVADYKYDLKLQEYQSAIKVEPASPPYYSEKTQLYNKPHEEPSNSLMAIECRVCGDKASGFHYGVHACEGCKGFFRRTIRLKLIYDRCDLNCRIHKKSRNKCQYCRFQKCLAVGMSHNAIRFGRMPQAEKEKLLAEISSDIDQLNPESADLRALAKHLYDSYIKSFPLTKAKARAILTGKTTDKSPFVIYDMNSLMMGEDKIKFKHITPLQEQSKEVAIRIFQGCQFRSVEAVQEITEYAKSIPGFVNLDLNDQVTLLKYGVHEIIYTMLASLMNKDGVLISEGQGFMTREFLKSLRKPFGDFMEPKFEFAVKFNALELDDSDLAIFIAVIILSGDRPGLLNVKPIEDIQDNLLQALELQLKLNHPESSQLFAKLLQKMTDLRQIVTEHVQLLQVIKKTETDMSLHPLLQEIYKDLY
Sequence of Vitamin D3 receptor (Homo sapiens) (P11473 whole entry, looked up): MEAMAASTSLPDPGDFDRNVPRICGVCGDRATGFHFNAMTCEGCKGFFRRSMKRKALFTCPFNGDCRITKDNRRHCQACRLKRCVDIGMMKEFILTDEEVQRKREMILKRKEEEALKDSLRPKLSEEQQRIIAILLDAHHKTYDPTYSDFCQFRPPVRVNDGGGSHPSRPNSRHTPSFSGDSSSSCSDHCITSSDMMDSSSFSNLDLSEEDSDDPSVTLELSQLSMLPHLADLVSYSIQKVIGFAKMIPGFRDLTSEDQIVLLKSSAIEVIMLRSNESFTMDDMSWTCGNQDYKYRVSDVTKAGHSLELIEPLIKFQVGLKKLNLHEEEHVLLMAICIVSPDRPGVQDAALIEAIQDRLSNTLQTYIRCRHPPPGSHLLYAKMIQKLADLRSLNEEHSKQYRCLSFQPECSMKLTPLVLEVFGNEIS
Sequence of Peroxisome proliferator-activated receptor delta (Homo sapiens) (Q03181 whole entry, looked up): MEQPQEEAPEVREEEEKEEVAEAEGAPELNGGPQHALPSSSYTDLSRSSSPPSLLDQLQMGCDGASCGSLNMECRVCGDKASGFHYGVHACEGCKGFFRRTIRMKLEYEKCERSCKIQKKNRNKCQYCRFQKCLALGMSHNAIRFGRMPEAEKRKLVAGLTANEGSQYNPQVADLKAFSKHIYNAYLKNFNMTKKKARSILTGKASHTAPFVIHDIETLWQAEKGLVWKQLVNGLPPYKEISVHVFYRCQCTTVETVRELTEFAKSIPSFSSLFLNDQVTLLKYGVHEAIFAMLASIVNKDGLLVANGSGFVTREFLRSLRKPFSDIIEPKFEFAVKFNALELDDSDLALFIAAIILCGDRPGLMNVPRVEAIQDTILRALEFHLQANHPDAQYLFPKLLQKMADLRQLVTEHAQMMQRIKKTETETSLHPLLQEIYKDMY

CCCCC(CC)COCCCN (configuration not stated)
inactive: [1] | [2] | [3] | [4] | [5] | [6] | [7] | [8] | [9] | [10]

CCOc1ccc(NC(=O)CC(C)=O)cc1
not listed: [8] | [9] | [16] | [17] | [18] | [19]
inactive: all other assays above

Cl/C(=C\n1cncn1)c1ccc(Cl)cc1Cl
inactive: [1] | [2] | [16] | [3] | [6] | [11] | [7] | [13] | [14] | [10]

O=S1(=O)N=C(O)c2ccccc21
inactive: [1] | [2] | [3] | [4] | [6] | [7] | [13] | [14] | [10]

O=C(O)[C@@H]1[C@H]2C[C@H]3c4[nH]c5ccccc5c4CCN3C[C@@H]2CC[C@@H]1O
not listed: [11] | [12] | [18] | [19]
inactive: all other assays above

CCCCCCCCN(C)C
not listed: [3] | [6] | [8] | [9] | [11] | [12] | [17] | [19]
inactive: all other assays above

COc1ccc2[nH]c(S(=O)Cc3ncc(C)c(OC)c3C)nc2n1 (configuration not stated)
active: [4] 10.6 µM
not listed: [9] | [13] | [16] | [17] | [18]
inactive: all other assays above

CN(C)CCCOc1nn(Cc2ccccc2)c2ccccc12
not listed: [4] | [7] | [9] | [13] | [15] | [17] | [18] | [19]
inactive: all other assays above

O=C=NC1CCC(CC2CCC(N=C=O)CC2)CC1 (configuration not stated)
not listed: [7] | [8] | [9] | [10] | [11] | [14] | [17] | [18]
inactive: all other assays above

ClC(Cl)(Cl)c1ccc(C(Cl)(Cl)Cl)cc1
not listed: [8] | [9] | [12] | [17] | [18]
inactive: all other assays above

NC(N)=NN=C(/C=C/c1ccc([N+](=O)[O-])o1)/C=C/c1ccc([N+](=O)[O-])o1
active: [1] 5.31 µM | [2] 7.5 µM | [3] 2.11 µM | [5] 5.96 µM | [6] 5.31 µM | [7] 9.44 µM | [13] 9.44 µM | [14] 10.6 µM | [10] 23.7 µM
